In the library only some 3.2% were active in any assay of this set; here they are far more common.
Rv3671c protease = inhibits the M. tuberculosis serine protease Rv3671c; inhibition, % at 5.96 µM; AID 2606; hit rate 0.048% among 320,000; P9WHR9; in the data active means inhibition above about 38%;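 further: extracellular domain of Rv3671c used as enzyme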
Target sequence (P9WHR9 whole entry, looked up, the tested form may be a part): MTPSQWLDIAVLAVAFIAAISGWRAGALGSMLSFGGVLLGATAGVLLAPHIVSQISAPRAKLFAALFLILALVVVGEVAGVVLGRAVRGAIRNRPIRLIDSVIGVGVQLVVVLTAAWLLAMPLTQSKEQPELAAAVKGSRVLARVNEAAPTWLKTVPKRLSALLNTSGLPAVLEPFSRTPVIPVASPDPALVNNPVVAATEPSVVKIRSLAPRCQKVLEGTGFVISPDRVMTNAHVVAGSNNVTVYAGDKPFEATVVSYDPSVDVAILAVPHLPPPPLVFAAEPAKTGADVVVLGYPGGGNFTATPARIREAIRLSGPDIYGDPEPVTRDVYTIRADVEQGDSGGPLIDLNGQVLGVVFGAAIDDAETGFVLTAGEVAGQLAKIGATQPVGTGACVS
Mtb bLac sens = beta-lactam sensitization of Mtb H37Rv | M. tuberculosis H37Rv growth with meropenem, percent inhibition | inhibition, % at 25 µM | hit rate 0.27% among 330,000 | AID 434955; call rule not given here;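 further: growth measured after seven days incubation then overnight dye step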
Mtb FBA inh = Mtb fructose-bisphosphate aldolase inhibition; P9WQA3; hit rate 2.3% among 360,000; AID 588726; purified M. tuberculosis FBA, fluorescence read-out; inhibition, % at 1 µM; in the data active means inhibition above about 27%
GDH-TPI inh = inhibits GDH-TPI coupling enzymes, artifact for Mtb FBA screen | GDH-TPI coupled enzyme counterscreen, NADH absorbance | inhibition, % at 4.8 µM | hit rate 1.2% among 360,000 | AID 588335; in the data active means inhibition above about 30%
SSB-PriA inh = blocks PriA binding to SSB C-terminal tail; inhibition, % at 33 µM; AID 1272365; AlphaScreen SSBct-PriA binding, biotinylated peptide; hit rate 0.6% among 430,000; in the data active means inhibition mostly above about 37%, no sharp cut-off; inactive means mostly below about 20%
UGM FP inh = inhibitors of M. tuberculosis UDP-galactopyranose mutase | inhibition, % at 10 µM | hit rate 0.06% among 320,000 | AID 504406 | purified UGM, fluorescence polarization probe displacement; in the data active means inhibition above about 10%, passing the limit was not always enough
Hits are given with their value; . = inactive; ? = inconclusive; / = no result shown; + = active, no number.

SMILES | Rv3671c protease | Mtb bLac sens | Mtb FBA inh | GDH-TPI inh | SSB-PriA inh | UGM FP inh
Cn1cc(S(=O)(=O)N2CCCN(C(=O)c3cc(-c4cccs4)on3)CC2)cn1 | / | / | / | / | . | /
Cc1ccccc1OCC(=O)Nc1nnc(-c2ccncc2)s1 | . | . | . | 33 | . | .
O=C1NC(c2ccccc2)=C(c2nc3ccccc3s2)C(c2ccccc2)N1 (centres undefined) | . | ? | . | 34 | . | .
O=C1OCCN1C(=O)[C@H]1[C@H](c2ccc(F)cc2)C(c2cccc(Cl)c2)=NN1c1ccc(Br)cc1 | / | / | 97 | . | . | /
COc1ccc(C)cc1NC(=O)C(=O)NCCCn1ccnc1 | / | / | / | / | . | /
CC(=O)C1=C(c2ccccc2)NC(=O)NC1c1ccccc1 (centres undefined) | . | . | . | . | . | .
CC(=NNC(=S)N1CCCCC1)c1cccc(C)n1 | / | / | . | . | . | /
S=C(NCc1ccccc1)N/N=C/c1cccs1 | . | . | . | 34 | / | .
CC(C)(C)c1ccc(NC(=O)c2ccccc2)c([N+](=O)[O-])c1 | . | . | . | . | 59 | .
CC(=NNC(=O)CC(C)C)c1ccc(N2CCCCC2)cc1 | / | / | / | / | . | /
Fc1ccc(-c2nnc(-c3ccc(Cl)cc3)o2)cc1 | . | . | . | . | . | .
CCn1cc(/C=C(\NC(=O)c2cc(OC)c(OC)c(OC)c2)C(=O)NCCN2CCOCC2)c2ccccc21 | . | . | . | . | . | .
CC(C)C(=O)Nc1ccc(C(=O)NCCNS(=O)(=O)c2cccc(Cl)c2)cc1 | / | / | / | / | . | /
O=C(N/C(=C/C=C/c1ccccc1)C(=O)N1CCCCC1)c1ccc([N+](=O)[O-])cc1 | . | . | . | . | 39 | .
Cc1ccc(C)c(N2CCN(c3nc4ccccc4c(=O)n3Cc3ccccc3)CC2)c1 | . | . | . | . | 104 | /
O=C(CCc1ccc(Cl)c(C(F)(F)F)c1)N1Cc2cnc(N3CCOCC3)nc2C1 | / | / | / | / | . | /
Cc1cc(C)cc(C(=O)/C=C2\NC(=O)CS2)c1 | . | . | . | 39 | . | .
O=C(C1=C[C@H](c2ccc(Br)cc2)C[C@H](OCCCCO)O1)N1CCN(Cc2ccccc2)CC1 | . | . | . | . | 42 | .
O=c1c(NCc2ccccc2Cl)nccn1-c1ccc2c(c1)OCO2 | / | / | / | / | 37 | /
Cc1ccc(NC(=O)CC2CCCCN2S(=O)(=O)c2ccccc2)cc1C (centres undefined) | / | / | / | / | . | /
Cc1nc(-n2nc(-c3ccco3)cc2NC(=O)c2ccc(C(F)(F)F)cc2)[nH]c(=O)c1C | / | / | / | / | . | /
O=c1oc2ccc(Cl)cc2nc1/C=C(\O)c1ccco1 | . | . | . | 37 | . | .
COc1ccccc1NC(=S)N/N=C/c1ccc(O)cc1 | . | . | . | 33 | / | .
COc1ccc(CC(=O)N/N=C/C=C/c2ccc3c(c2)OCO3)cc1OC | . | . | . | 34.7 | . | .
Cc1cc(C)nc(NN2C(=O)/C(=C/c3ccccc3)SC2=S)n1 | . | . | . | 34 | . | .
SMILES | Rv3671c protease | Mtb bLac sens | Mtb FBA inh | GDH-TPI inh | SSB-PriA inh | UGM FP inh
CN(C)c1ccc(C(=O)c2ccccc2)cc1 | . | . | . | 31 | . | .
CCC(=NNC(=O)CNC(=O)/C=C/c1ccco1)c1ccccc1 | / | / | / | / | . | /
COc1cccc(/C(C)=N/Nc2ccc(S(=O)(=O)N3CCCCC3)cn2)c1 | . | . | . | . | / | .
O=C(Nc1ccc(/C=C/c2nc3ccccc3o2)cc1)c1c(F)cccc1F | . | . | . | . | . | .
CCOC(=O)/C(C#N)=C1\C=CNC(=O)N1 | / | / | / | / | . | /
Cc1cc(-c2ccccc2C(=O)O)on1 | . | . | . | . | . | .
CC(C)(O)[C@H]1Cc2cc3ccc(=O)oc3cc2O1 | . | . | + | . | . | .
Cc1nn(-c2ccccc2)c2sc(-c3n[nH]c(=S)o3)cc12 | . | . | + | 42 | . | .
Cc1cccc(OCCn2cnc(Cl)c2Cl)c1 | . | . | . | . | 40 | .
CC(C)c1ccc(OCC(=O)N2CCN(c3nccn3C)CC2)cc1 | / | / | / | / | . | /
O=C(Nc1ccc(-c2nc3ccc(NC(=O)c4cccs4)cc3[nH]2)cc1)c1cccs1 | . | . | . | 51 | . | .
CCN1CCN(c2nc(NCC3CCCO3)nc(N)c2[N+](=O)[O-])CC1 (centres undefined) | / | / | / | / | . | /
Cc1c(Cl)c(=O)oc2cc(OCC(=O)NCc3cccs3)ccc12 | . | . | 37 | . | . | .
CC1CCc2nc(NC(=O)c3ccnn3C)sc2C1 (centres undefined) | / | / | / | / | . | /
CN(C)C=Nc1ccc2nn(-c3ccccc3)nc2c1 | . | . | 177 | . | . | .
Cn1c(C(=O)NN)cc2cc(OCc3ccccc3)ccc21 | . | . | . | 31 | . | .
COc1ccc(-c2cc3c(SCC(=O)Nc4cc(F)ccc4C)nccn3n2)cc1 | / | / | / | / | . | /
CNC(=S)NN=C(C)c1ccc(-n2ccnc2)cc1 | / | / | / | / | . | /
Cc1csc(Nc2nc(N)c(C(=O)Nc3ccccc3)o2)n1 | . | . | . | 34.9 | . | .
Nc1nnnn1/N=C/c1cc(Br)ccc1O | . | . | . | 32 | / | .
CC(=O)Nc1ccc(C(=O)NC2CC3CCC(C2)N3S(C)(=O)=O)cc1 (centres undefined) | / | / | / | / | . | /
C=CCn1c(SCC(=O)NCc2ccccc2Cl)nc2cc(C(=O)NCC3CCCO3)ccc2c1=O (centres undefined) | / | / | / | / | . | /
Oc1ccc(/C=N/NC(=S)N/N=C/c2ccc(O)cc2)cc1 | . | . | . | 75 | / | .
O=C(NCCN1Cc2cc(Cl)ccc2OCC1=O)c1ccno1 | / | / | / | / | . | /
Cc1ccc2cc3cc(C(=O)NC4CC4)oc3nc2c1 | . | . | . | 48.7 | . | .
SMILES | Rv3671c protease | Mtb bLac sens | Mtb FBA inh | GDH-TPI inh | SSB-PriA inh | UGM FP inh
Cc1cc(NC(=O)CCS(=O)(=O)c2ccccc2)on1 | / | / | / | / | . | /
CCCCCn1c(=NC(C)=O)c(C#N)cc2c(=O)n3ccccc3nc21 | . | . | 133 | . | . | .
CN(C)CC#CCNC(=O)NCc1ccc(F)cc1 | / | / | / | / | . | /
Cn1c(C(=O)N2CCc3ccccc3C2)cc2c(=O)n3ccccc3nc21 | . | . | 73 | . | . | .
CCOc1ccccc1-c1ccc(C(=O)NCc2ccccc2)o1 | . | . | + | . | . | .
Cc1ccc2c(CN3C(=O)NC(C)(c4ccc5c(c4)OCO5)C3=O)cc(=O)oc2c1 (centres undefined) | . | . | . | . | . | .
CC1CCN(c2oc(-c3ccccc3Cl)nc2C#N)CC1 | . | . | . | . | 48.7 | .
N#CC(C#N)=Cc1c[nH]c(=O)c(C#N)c1Nc1ccccc1 | . | . | + | . | . | .
COc1ccc(NC(=O)Cc2csc(Nc3cccc(C(F)(F)F)c3)n2)cc1OC | / | / | / | / | 17 | /
O=C(CSc1ccc(-c2cccs2)nn1)NCCc1ccccc1 | . | . | . | . | . | .
Cc1ccc(NC(=O)C2CC(=O)N/C(=N/N=C/c3ccco3)S2)cc1 (centres undefined) | . | . | . | 44 | / | .
Nc1nccc(-c2ccccn2)n1 | / | / | / | / | . | /
O=S(=O)(Nc1cccc(F)c1)c1ccc2c(c1)OCCCO2 | / | / | / | / | . | /
Nc1cc(-n2cncn2)ncn1 | / | / | / | / | . | /
Cn1c(C(=O)c2ccccc2)nc2ccccc21 | . | ? | . | . | . | .
O=C(Nc1ccc(/C=C/c2nc3ccccc3o2)cc1)c1cccc(C(F)(F)F)c1 | . | . | . | 36 | . | .
C=CCc1cc(C=O)cc(OC)c1O | / | / | / | / | . | /

Bioassay records (PubChem)
